Gal4-VP16 FLuc: counter-screen for ROR gamma inhibitors: Gal4-VP16 reporter; Drosophila S2 Gal4-VP16 UAS-luciferase, luminescence, 20 h; Potency, µM (series often up to 53.6 µM), without a hit: at the top dose activity, negative = inhibition, most hits filed as inhibitors; 310,000 compounds, 3.5% hits;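 note: Gal4-VP16 expression switched on by copper sulfate through the metallothionein promoter; % is set by controls: 0 for no effect and ±100 for the full control effect; nearly all actives have a fitted effect of over 50% in size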
TGFb inhibitor: inhibitors of TGF-b signaling; HepG2 CAGA-GFP TGF-b/SMAD3 reporter, GFP fluorescence, 18 h; TGF-beta stimulated, 500 pg/mL final; 410,000 compounds, 1.2% hits; Potency, µM (highest dose often 46.1 µM), without a hit: top-dose activity, negative = inhibition, most hits filed as inhibitors; note: % is set by controls: 0 for no effect and ±100 for the full control effect; nearly all actives have a fitted effect of over 65% in size
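HEPG2 CAGA-GFP, 1000 cells/well; 2 h settle, 37 C; cpd via pin tool; TGF-b 500 pg/mL final; 18 h, 37 C; GFP imaging ex488/em500-530; %Activity normalised to -TGF-b and +DMSO controls; CRC fit, curve class.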
S2 tox: viability counter-screen for ATXN expression inhibitors; S2 cells (HEK-293 line with an ATXN2-luciferase reporter) viability, CellTiter-Fluor protease fluorescence, 24 h; 400,000 compounds, 0.49% hits; Potency, µM (series often up to 56.7 µM), usual class: cytotoxic; note: nearly all actives have a fitted effect of over 40% in size
HepG2 tox: counter-screen for TGF-b inhibitors: cytotoxicity in HepG2 cells; HepG2 CAGA-GFP viability, ATP luminescence, 18 h; Potency, µM (titrated, usually from 46.1 µM), inactives show top-dose activity change, negative = cytotoxicity, usual class: cytotoxic; 410,000 compounds, 0.76% hits
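CellTiter-Glo luminescence gave cytotoxicity after 18 hours at 37 degrees C. The cells were HepG2 CAGA-GFP in 1% FBS DMEM, stimulated with 500 pg/mL TGF-beta after compound addition. %Activity was normalised to no-cell wells (complete cell-killing) and DMSO (no toxicity), and curves were fitted and classified.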
RORg inh: inhibitors of mouse ROR gamma transcriptional activity; AID 2551; P51450; Drosophila S2 Gal4-RORgamma UAS-luciferase reporter, 20 h; 310,000 compounds, 5.4% hits; Potency, µM (series often up to 53.6 µM), for inactives: at the top dose activity change, negative = inhibition, usual class: inhibitors; note: % is set by controls: 0 for no effect and ±100 for the full control effect; nearly all actives have a fitted effect of over 60% in size
Target sequence (P51450 whole entry, looked up, the tested form may be a part): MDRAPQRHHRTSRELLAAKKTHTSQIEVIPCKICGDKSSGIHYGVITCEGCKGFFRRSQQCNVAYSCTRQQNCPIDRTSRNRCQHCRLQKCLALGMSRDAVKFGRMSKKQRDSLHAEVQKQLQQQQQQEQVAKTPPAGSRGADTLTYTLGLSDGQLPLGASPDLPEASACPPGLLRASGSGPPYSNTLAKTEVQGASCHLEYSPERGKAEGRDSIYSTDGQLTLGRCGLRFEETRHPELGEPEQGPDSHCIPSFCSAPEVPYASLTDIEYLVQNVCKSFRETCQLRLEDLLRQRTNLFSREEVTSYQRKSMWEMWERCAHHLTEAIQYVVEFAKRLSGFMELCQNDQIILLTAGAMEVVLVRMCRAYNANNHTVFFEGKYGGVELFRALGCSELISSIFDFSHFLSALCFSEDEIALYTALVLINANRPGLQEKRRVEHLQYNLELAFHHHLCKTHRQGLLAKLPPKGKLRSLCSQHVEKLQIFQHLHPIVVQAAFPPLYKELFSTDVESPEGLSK
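A Gal4/UAS one-hybrid system in insect cells: metallothionein-promoter Gal4–ROR gamma fusion plus Photinus luciferase reporter. Copper sulfate 700 uM final, 20 hr ambient incubation, luminescent detection after 10 min with reagent.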
ATXN2 expr inh: ATXN2 expression inhibition | HEK-293 ATXN2-luciferase reporter, luminescence, 24 h | Potency, µM (series often up to 57 µM), without a hit: top-dose activity change, negative = inhibition, usual class: inhibitors | 360,000 compounds, 0.72% hits | AID 1745845; note: % is set by controls: 0 for no effect and ±100 for the full control effect; nearly all actives have a fitted effect of over 55% in size
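ATXN2-luciferase reporter cells (luciferase flanked by upstream and downstream ATXN2 gene portions) were treated 24 h at 37 °C with compounds at up to 57 uM. SteadyGlo luminescence gave expression; GF-AFC fluorescence gave viability.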
The depositor's hits bear a star; i = inactive; ? = inconclusive; · = not tested or not shown; [ ] = another dose, or the depositor's remark. In the library only some 6.1% were active in any assay of this set; here they are far more common. Calls come from the whole dose curve; as a rule, active = well fitted curve in the direction sought with a large enough effect; inconclusive = small, poorly fitted or top-dose-only effect, or another doubt; inactive = no such curve, though single readings can be large; an effect the other way counts as inactive or inconclusive. Potency is the fitted concentration of half-maximal effect.

SMILES	Gal4-VP16 FLuc	TGFb inhibitor	S2 tox	HepG2 tox	RORg inh	ATXN2 expr inh
Cc1ccccc1N1CCN(S(=O)(=O)CC23CCC(CC2NC(=O)C(N)CCS(C)(=O)=O)C3(C)C)CC1 (stereo not given)	-2%	·	·	·	17%	·
C/C(CC(=O)Nc1cc(C)ccn1)=N\NC(=O)C(=O)NC(C)C	-1%	9%	i	-10%	-39%	2%
O=C(COc1ccccc1)NCC(c1ccc(Cl)cc1)N1CCCCC1 (stereo not given)	·	-17%	i	-25%	·	-5%
CCOc1ccc(-n2c(-c3ccco3)n[nH]c2=S)cc1	?	?	i	-15%	2.8µM*	-5%
COc1ccc(N2CCN(C(=O)c3cc(NC(C)=O)c4c(c3)ncn4CCc3ccccn3)CC2)cc1	·	·	i	·	·	·
CCOc1ccc(NC(=S)N(Cc2ccc(Cl)cc2)Cc2ccco2)cc1	?	?	i	-13%	13µM*	-16%
CCc1ccc(C(C)NC(=O)C2CCCC2)cc1 (stereo not given)	-3%	2%	i	3%	-18%	-4%
CCc1cc(C(=O)c2ccc(OC)cc2)c(NC(=O)CN2CCCC2)s1	6%	-14%	i	-46%	2%	·
Cc1cc(C)c(CSc2ncc(-c3ccc([N+](=O)[O-])cc3)[nH]2)c(C)c1	7.1µM*	?	i	-9%	10µM*	?
COc1ccc(CN=C2NN=C(c3cccc(OC)c3)CS2)cc1	-23%	-11%	i	-12%	4%	29%
COc1cccc(OCCn2cc(C(C)=O)c3ccccc32)c1	?	-23%	i	-2%	?	1%
COc1cc(/C=C(/C(=O)c2cccs2)c2nc3ccccc3[nH]2)cc(OC)c1O	?	?	?	13µM*	?	?
Cc1cc2ncn(/N=C/c3ccc([N+](=O)[O-])o3)c2cc1C	?	2.5µM*	i	13µM*	-19%	?
N#CC1=C(N)SC(N)=C(C#N)C1c1c(Cl)cccc1Cl	?	1%	i	-22%	8.9µM*	27%
CSc1ccc(CNC(=O)CCn2ccc3cc(S(=O)(=O)N4CCC(C)CC4)ccc32)cc1	·	0%	i	-12%	·	-21%
Cn1c(=O)c2nc(SCC(=O)Nc3cc(Cl)ccc3Cl)n(C)c2n(C)c1=O	·	13%	·	8%	·	·
CSc1ccc(CN(C)Cc2nc3ccccc3c(=O)[nH]2)cc1	?	-8%	·	-2%	?	·
COc1ccc(OC)c(NC(=O)Nc2nc(C(N)CCc3ccccc3)cs2)c1 (stereo not given)	·	?	·	16µM*	·	?
Nc1ccccc1Oc1ccc2ccccc2c1	13%	16µM*	i	-35%	21%	·
Cc1ccc(-c2cn3c(n2)sc2cc(C(=O)NC(C)C45CC6CC(CC(C6)C4)C5)ccc23)cc1 (stereo not given)	·	8%	·	9%	·	·
NC(=S)N/N=C/c1ccccc1OCc1cccc(Cl)c1	4µM*	?	i	-51%	0.79µM*	?
CC(=O)Nc1ccc(S(=O)(=O)NNC(=S)NCc2ccco2)cc1	-28%	9%	i	22%	11µM*	17%
COc1ccc(C2=Nn3c(nnc3-c3ccccc3O)SC2)cc1OC	14%	·	·	·	-25%	·
S=C1NC(c2cccs2)=CC(c2ccc(Br)cc2)N1 (stereo not given)	4µM*	-29%	i	-8%	3.5µM*	-24%
Cn1cc(-c2nc3cnc(N4CCNCC4)nc3n(C)c2=O)c2ccccc21	11µM*	·	·	·	10µM*	·
